Reference: PubChem BioAssay (Tox21)
Results filed as inconclusive are left out. Calls of active or inactive are those of the source. Calls follow the shape of the full dose curve.

Test: qHTS assay to identify small molecule agonists of the AP-1 signaling pathway (AID 1159526)
Conditions: ME-180 (cervical carcinoma) AP-1-bla reporter, beta-lactamase FRET ratio, 5 h; series mostly up to 76.8 µM; activation: at the top concentration
% is scaled to controls: 0 for no effect and ±100 for the full control effect.

Compound | outcome | activation
c1ccc(N=Nc2ccccc2)cc1 | inactive | 
O=P(O)(O)CCCl |  | -2.16% (inactive)
CCCCCCOC(=O)c1ccccc1C(=O)OCCCCCC | inactive | 
CCCCCCCCCCCOC(=O)c1ccccc1C(=O)OCCCCCCCCCCC | inactive | 
Nc1cccnc1 |  | 9.06% (inactive)
CCN(CC)N=O | inactive | 
C=CCc1ccc(OC)cc1 | inactive | 
Oc1ccc(-c2ccccc2)cc1 |  | 16.1% (inactive)
COP(=S)(OC)Oc1ccc([N+](=O)[O-])cc1 | inactive | 
CCCCN(CCCC)N=O | inactive | 
Brc1ccc(Oc2cc(Br)c(Br)cc2Br)c(Br)c1 |  | 5.37% (inactive)
N[C@@H](Cc1ccc(N(CCCl)CCCl)cc1)C(=O)O | inactive | 
CC1(C)C(C=C(Cl)Cl)C1C(=O)OC(C#N)c1cccc(Oc2ccccc2)c1 (stereo not drawn) |  | -1.68% [at 35.3 µM] (inactive)
Nc1ccc(Cl)cc1N | inactive | 
NCc1cccnc1 | inactive | 
Oc1cc(Cl)c(Cl)cc1Cl |  | 12.6% (inactive)
CCOc1cc(C=O)ccc1O | inactive | 
O=C(O)CC[N+](=O)[O-] |  | 7.15% (inactive)
Cc1ccc(OP(=O)(Oc2ccc(C)cc2)Oc2ccc(C)cc2)cc1 |  | 3.33% (inactive)
CCC(C)c1cc([N+](=O)[O-])cc([N+](=O)[O-])c1O (stereo not drawn) |  | 0.955% (inactive)
CC(C)c1ccc(CO)cc1 | inactive | 
c1nc[nH]n1 | inactive | 
Cc1cc(Cl)ccc1OCCCC(=O)O |  | 6.44% (inactive)
CCCCCCCCOC(=O)c1ccccc1C(=O)OCCCCCCCC | inactive | 
CN(C)c1ccc(C(=O)c2ccc(N(C)C)cc2)cc1 |  | 6.5% (inactive)
CC(O)CCO (stereo not drawn) | inactive | 
CCCCNC(=O)n1c(NC(=O)OC)nc2ccccc21 |  | -2.17% (inactive)
C=CCN(CC=C)C(=O)C(Cl)Cl | inactive | 
